Reference: PubChem BioAssay AID485364 (National Center for Advancing Translational Sciences (NCATS), 2010)
Screen size: about 360,000 compounds; about 11,000 (3.1%) were called active. Inconclusive results (about 4%) are left out. The list comes from a sample in which actives are over-represented; it also holds similar structures and randomly drawn compounds. Unmarked numbers belong to inactive results. The call rests on the fitted dose curve; in most records, active means well fitted inhibition curve with a large enough effect; inconclusive means small, poorly fitted or top-dose-only effect; inactive means no such curve, though single readings can be large or run the other way.

molecular target: Schistosoma mansoni thioredoxin glutathione reductase (TGR) (UniProt Q962Y6); experiment: qHTS Assay for the Inhibitors of Schistosoma Mansoni Peroxiredoxins; settings: purified TGR, DTNB reduction, TNB absorbance 405 nm; series mostly up to 114 µM; activity change, negative = inhibition: at the top concentration; further: nearly all actives have a fitted effect of over 60% in size
Summary of the method: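 First, TGR (20 nM dispensed) and NADPH were mixed with compound. Second, a 15 min room-temperature incubation followed. Third, further NADPH and then DTNB were added to start the reaction. Finally, TNB absorbance was monitored kinetically.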
On the % scale 0 is the no-effect control and ±100 the full control effect; potency means the concentration at half of the fitted maximal effect.

Compound	activity change, negative = inhibition	Potency
C=CCn1c(SCC(=O)NCc2ccccc2)nnc1-c1cc(Br)ccc1O	-22.8%	–
O=C(CNS(=O)(=O)c1ccccc1)N1CCN(C(=O)c2ccco2)CC1	-24.4%	–
NC(=O)CSc1c[nH]c2ccccc12	-1.35%	–
COc1ccc(CCNC(=O)c2c3c(nc4ccccc24)C(=O)N(C2CCCCC2)C3)cc1OC	2.49%	–
COc1cc(OC)c(OC)cc1/C=C/c1nc2cc3ccccc3cc2c(=O)n1-c1ccc(F)c(Cl)c1	2.39%	–
COC(=O)C(NC(C)=O)(Nc1nc2c(s1)CCCC2)C(F)(F)F (stereo not given)	–	50.1 µM (active)
O=C1CC(Sc2ncn[nH]2)C(=O)N1c1ccccc1 (stereo not given)	–	0.501 µM (active)
Cc1cc(N=Nc2ccc3ccccc3c2)ccc1O	9.38%	–
COc1ccccc1-n1c(-c2ccc(C)cc2)cn2c3c(=O)n(C)c(=O)n(C)c3nc12	-0.306%	–
CCCCn1c(SCc2ncc(-c3ccccc3)o2)nc2cc(S(N)(=O)=O)ccc21	–	20 µM (active)
O=C(NN1C(=O)C2C3C=CC(O3)C2C1=O)c1ccccc1 (stereo not given)	–	20 µM (active)
COc1ccc(N2C(=O)C3CCCN3C2c2cccs2)cc1 (stereo not given)	9.2%	–
CCOC(=O)c1cc2c(=O)n3ccccc3nc2n(Cc2ccco2)c1=NC(=O)c1ccc(F)cc1	-33.8%	–
CC(C)c1ccc(C2C(C(=O)c3ccco3)=C(O)C(=O)N2CC2CCCO2)cc1 (stereo not given)	12.7%	–
O=C(O)c1ccc(S(=O)(=O)N2CCC(Cc3ccccc3)CC2)cc1	5.48%	–
COc1cccc(N(CC(=O)N2CCc3ccccc3C2)S(C)(=O)=O)c1	-6.18%	–
CC(C)CN(CC(C)C)C(=O)CN1c2cccc3cccc(c23)S1(=O)=O	-11.9%	–
CCOc1ccccc1CNC(=O)Nc1cn(CC(C)C)c(=O)c2ccccc12	-7.64%	–
CCOc1cccc(CNC(=O)c2ccc(N3CCCC3)c(NC(=O)Nc3ccccc3CC)c2)c1	-5.43%	–
Cc1ccc(-c2cc(C(=O)Oc3ccccc3Cl)no2)cc1C	-2.53%	–
CCSc1nnc2c(n1)OC(c1ccc(OCC(=O)O)cc1)Nc1ccccc1-2 (stereo not given)	1.91%	–
COc1cccc(-n2ccn(CC(=O)NCc3ccc(C)cc3)c(=O)c2=O)c1	3.55%	–
CCCSc1ncc(Cl)c(C(=O)Nc2sc3c(c2C(=O)NCCOC)CCCC3)n1	-1.84%	–
CCN1CCCC1CNC(=O)c1cc2c(=O)n(C)c3ccccc3c2n1C (stereo not given)	–	50.1 µM (active)
CCN(CC)S(=O)(=O)c1nnc(NC(=O)COc2ccccc2Cl)s1	9.78%	–

Compound	activity change, negative = inhibition	Potency
Cc1nn(C(C)C(=O)Nc2ccc(C(C)C)cc2)c(=O)c2c1sc1ccccc12 (stereo not given)	-4.07%	–
CCn1c(C)c(C)c2cc(C(=O)NCCc3cc(OC)ccc3OC)ccc21	5.8%	–
COc1ccc(C(=O)CSc2c(C(C)C)cnc3c2c(=O)n(C)c(=O)n3C)cc1	-11.9%	–
Cc1ccc(C)c(N2CCN(C(=O)CCc3c(C)nc4c(c3C)c(=O)n(C)c(=O)n4C)CC2)c1	0.107%	–
OCc1cnc(SCc2ccc(F)cc2)n1Cc1ccc(F)cc1	-8.02%	–
O=C(Nc1ccc2nc(SCC(=O)N3CCCc4ccccc43)sc2c1)c1ccc(F)cc1	-0.299%	–
COc1ccc(COCC(O)CN2CCC(C(N)=O)CC2)cc1 (stereo not given)	8.49%	–
CCOc1[nH]n(-c2ccc(Cl)cc2)c(=O)c1C=Nc1ccc(O)cc1	4.95%	–
O=Cc1c(N2CCN(c3cccc(Cl)c3)CC2)nc2ccccn2c1=O	3.7%	–
CCCc1nn2c(=O)cc(COC(=O)c3ccc(NC(=O)C(C)Oc4ccccc4)cc3)nc2s1 (stereo not given)	-1.34%	–
Brc1ccc2c(c1)NC(c1cccnc1)=NC(c1ccccc1)=N2	-3.69%	–
COc1ccc(N2C(=O)CNC2=S)cc1	-1.27%	–
Cc1cccc(-c2nc(CS(=O)CC(=O)NC(C)CCc3ccccc3)c(C)o2)c1 (stereo not given)	–	15.8 µM (active)
O=C(NCc1ccco1)c1sc2cccc(F)c2c1Cl	–	39.8 µM (active)
CC1CCC2(CC1)N=C(c1ccccc1)C(=O)N2CC(=O)Nc1ccc(F)c(Cl)c1 (stereo not given)	1.55%	–
COc1cc2[nH]c(=O)n(Cc3ccc(C(=O)NCc4ccc(C)cc4)cc3)c(=O)c2cc1OC	1.94%	–
CCc1ccc(S(=O)(=O)Nc2cc3c(cc2N2CCCCC2)n(C)c(=O)c(=O)n3C)cc1	–	50.1 µM (active)
Fc1ccc(N2CCN(Cc3ccc4c(c3)OCO4)CC2)cc1	8.45% [at 11.4 µM]	–
O=C(NCc1ccco1)C(=O)c1cn(CC(=O)N2CCCCCC2)c2ccccc12	–	31.6 µM (active)
O=C(Nc1ccccc1-c1ccccc1)c1cccs1	-1.38%	–
CCCN1C(=O)C(O)(CC(=O)c2ccc(CC)cc2)c2cc(Br)ccc21 (stereo not given)	-0.17%	–
COc1cccc2c1CCC(NC(C)=O)C2=O (stereo not given)	-13.1%	–
COc1ccc(NC2=CC(=S)NC(C)(C)C2)cc1	–	35.5 µM (active)
Cc1ccc(C(=O)COC(=O)C(Cc2c[nH]c3ccccc23)NC(=O)c2ccc(Br)cc2)cc1 (stereo not given)	0.457%	–
CC(C)c1nc(CNC(=O)CC2C(=O)NCCN2Cc2ccoc2)cs1 (stereo not given)	–	35.5 µM (active)
